# Assay results: PubChem BioAssay AID624330 (Southern Research Specialized Biocontainment Screening …, 2012)
# In all, about 340,000 compounds went through this assay and about 2,100 (0.62%) were called active. Only a sample is shown. Results with a measured potency or affinity are listed apart. Unmarked numbers belong to inactive results.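 How the source made its calls: active means first-screen hits whose inhibition reached a set limit at any dose in the follow-up dose series; inconclusive means inhibition above the set first-screen limit but never retested; inactive means the rest.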
# Target: Rac GTPase-activating protein 1 (Homo sapiens) (UniProt Q9H0H5)
# Experiment: MgcRacGAP GTPase-activating activity inhibitors, confirmation, biochemical, ADP Hunter fluorescence, primary and confirmatory (AID 624330);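 further: fluorescence reports GDP produced by GAP-driven GTP hydrolysis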
# Details: MgcRacGAP-stimulated Rac1 GTP hydrolysis, at 30 µM, active compounds read high, GST-tagged Rac1 F28L mutant substrate
# Rac GTPase-activating protein 1 (Homo sapiens), sequence (Q9H0H5 whole entry, looked up): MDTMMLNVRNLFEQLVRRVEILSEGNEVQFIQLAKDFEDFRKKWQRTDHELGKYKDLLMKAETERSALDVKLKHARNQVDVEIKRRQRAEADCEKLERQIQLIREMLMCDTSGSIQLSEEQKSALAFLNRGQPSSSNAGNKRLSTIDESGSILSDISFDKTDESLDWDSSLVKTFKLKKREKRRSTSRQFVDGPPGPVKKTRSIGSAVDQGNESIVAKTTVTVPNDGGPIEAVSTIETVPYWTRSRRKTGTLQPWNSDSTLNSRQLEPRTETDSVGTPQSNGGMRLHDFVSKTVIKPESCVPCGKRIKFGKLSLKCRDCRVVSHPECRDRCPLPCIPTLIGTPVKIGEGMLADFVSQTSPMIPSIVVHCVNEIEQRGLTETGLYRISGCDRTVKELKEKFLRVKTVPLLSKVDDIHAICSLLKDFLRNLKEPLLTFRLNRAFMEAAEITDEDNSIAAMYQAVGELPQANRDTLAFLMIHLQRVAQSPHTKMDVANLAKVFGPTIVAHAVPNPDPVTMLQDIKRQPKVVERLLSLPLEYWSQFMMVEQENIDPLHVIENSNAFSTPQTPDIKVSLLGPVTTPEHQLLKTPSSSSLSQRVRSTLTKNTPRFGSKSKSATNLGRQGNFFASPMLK
row,SMILES,inhibition [%]
1,COc1ccc(C(=O)N/C(=C\c2cn(S(=O)(=O)N(C)C)c3ccccc23)C(=O)N2CCCC2)cc1,12
2,CCOc1cc(/C=N/n2nnnc2N)ccc1OCc1c(C)no[n+]1[O-],7.97
3,O=C(/C=C/c1ccccc1)NC(=O)c1ccccc1O,11.1
4,O=C(/C=C/c1ccc(Br)cc1)NC(=O)c1ccccc1O,0.42
5,CCN(CC)C(=O)c1[nH]cnc1C(=O)N[C@@H](CC(C)C)C(=O)OC(C)(C)C,8.38
6,COc1ccc(C(=O)CC2OC(=O)c3c2ccc(OC)c3OC)cc1 (configuration not stated),-2.86
7,COc1ccc2c(c1OC)C(=O)OC2CC(=O)c1ccc(O)cc1 (configuration not stated),12.6
8,COc1cc(S(=O)(=O)N2CCCCC2)ccc1NC(=O)c1ccncc1,4.39
9,O=C(NCc1ccccc1)c1n[nH]nc1-c1ccccc1O,-8.5
10,Nc1nc(N)c(N=Nc2ccc(C(=O)O)cc2)c(N)n1,-11.2
11,Nc1nc(N)c(N=Nc2ccccc2)c(=O)[nH]1,2.34
12,C[C@H](CO)N1C[C@H](C)[C@@H](CN(C)S(C)(=O)=O)Oc2ccc(NC(=O)CCN3CCOCC3)cc2C1=O,3.2
13,COc1ccc(/C=N/Nc2nc(N3CCCCC3)nc(N3CCCCC3)n2)cc1[N+](=O)[O-],-0.88
14,CCOc1cc(/C=N/Nc2nc(N3CCCC3)nc(N3CCCC3)n2)ccc1O,26.7
15,C(=N\Nc1nc(N2CCCC2)nc(N2CCCC2)n1)/c1ccncc1,-2.52
16,O=[N+]([O-])c1cc(/C=N/Nc2nc(N3CCCCC3)nc(N3CCCCC3)n2)ccc1O,9.9
17,COc1ccc(/C=N/Nc2nc(N3CCCC3)nc(N3CCCC3)n2)cc1,3.1
18,CCOc1ccc(/C=N/Nc2nc(N3CCCC3)nc(N3CCCC3)n2)cc1OC,3.96
19,Cn1c(=O)c2ncn(CC(=O)NCCOCc3ccccc3Cl)c2n(C)c1=O,0.57
20,O=C(CS(=O)CC(=O)Nc1cccnc1)Nc1ccc(F)cc1 (configuration not stated),5.58
21,CCOc1ccccc1/C=C(\C#N)C(=O)Nc1cccc(C(=O)O)c1,-4.51
22,CCCCN(C(=O)C1CCN(C(=O)c2ccccc2C)CC1)c1c(N)n(CCCC)c(=O)[nH]c1=O,4
23,O=C(O)COCC(=O)Nc1ccc2c(c1)ncn2CCc1ccccc1,2.87
24,NC(=O)c1ccc(NC(=O)c2cncn2-c2ccccc2)cc1,1.08
25,CC(C)(C)C1CCC(=O)N(CCOc2ccccc2)CC1 (configuration not stated),5.11

row,SMILES,inhibition [%]
1,CCN(c1ccccc1)S(=O)(=O)c1ccc(N2CCN(c3ccc(OC)cc3)CC2)nc1,4.13
2,CCN(c1ccccc1)S(=O)(=O)c1ccc(N2CCN(c3ccccc3O)CC2)nc1,5.54
3,CN1/C(=C\C(=O)c2cccc([N+](=O)[O-])c2)Sc2ccccc21,10.8
4,CSCCC(NC(=O)c1ccc([N+](=O)[O-])cc1Cl)C(=O)OCC(=O)NC(=O)CN1CCCC1=O (configuration not stated),-5.24
5,CCOc1ccc(S(=O)(=O)N2CCN(Cc3ccccc3)CC2)cc1,-12
6,CCOc1ccc(CN2CCN(S(=O)(=O)c3ccc(NC(C)=O)cc3)CC2)cc1OC,10.5
7,Cc1ccc(S(=O)(=O)NCCC(=O)N2CCN(c3ccccc3)CC2)cc1C,-2.5
8,O=C(COC(=O)Cn1cnc2ccccc21)NCCCc1ccccc1,0.48
9,O=C(CNCc1ccc(Cl)cc1)N1CCc2ccccc2C1,25.8
10,O=C(CNCc1cccc(Cl)c1)N1CCc2ccccc2C1,30.6
11,CN(Cc1ccc(N(C)C)cc1)C(=O)c1cc2ccccc2o1,2.93
12,C#CCOCCOCCOCCNc1nc(N2CCN(C(=O)Cn3cc(CCO)nn3)CC2)nc(N2CCN(C(=O)[C@H]([C@@H](C)CC)n3cc(CCCN=C(N)N)nn3)CC2)n1,-0.25
13,O=C(Cc1ccc([N+](=O)[O-])cc1)Nc1cccc(C(=O)N2CCCCC2)c1,6.71
14,N/C(COc1ccc(Cl)cc1Cl)=N\O,7.42
15,C[C@@H](NC(=O)C[C@@H]1C[C@@H]2c3cc(NS(=O)(=O)c4ccc(F)cc4)ccc3O[C@@H]2[C@@H](CO)O1)c1ccccc1,14.8
16,CCN1/C(=C2\C(=O)N(C)C(=S)N2C)C=Cc2cc(C)ccc21,30.1
17,CCN1/C(=C2/SC(=S)N(C)C2=O)C=Cc2cc(C)ccc21,1.56
18,CC(C)CNC(=S)NC1CC2CCCC(C1)N2Cc1cccs1 (configuration not stated),-4.03
19,CCOC(=O)Nc1cc(NC(=O)OCC)c(C)nc1C,9.52
20,CCc1nc(Nc2ccccc2)c2oc3ccccc3c2n1,7.79
21,c1ccc2c(c1)oc1c(Nc3ccc(CN4CCOCC4)cc3)ncnc12,14.1
22,c1ccc(Nc2ncnc3c2oc2ccccc23)cc1,13
23,CCc1nc(SCC(=O)N2CCN(c3ccccc3)CC2)c2oc3ccccc3c2n1,18.4
24,CC(=O)c1ccc(Nc2ncnc3c2oc2ccccc23)cc1,5.82
25,CCc1nc(Nc2ccncc2)c2oc3ccccc3c2n1,9.44

row,SMILES,inhibition [%]
1,CCc1nc(Nc2ccc(F)cc2)c2oc3ccccc3c2n1,10.5
2,Cc1ccc(Nc2ncnc3c2oc2ccccc23)cc1,11.9
3,COc1ccc(NC(=O)Nc2nnc(CC(=O)NCc3ccccc3)s2)cc1,-13.3
4,COc1cc(C(=O)N2CCN(c3ccc([N+](=O)[O-])cc3)CC2)ccc1OCc1c(C)noc1C,12.9
5,COc1cc(NC(=O)Cn2cnc(S(=O)(=O)N3CCCCC3)c2)cc(OC)c1OC,1.97
6,O=C(NCc1ccccc1)c1cc(=O)c2ccccc2o1,3.22
7,CSC[C@H]1CN(Cc2ccccc2)C(=O)[C@@H]1CC(=O)Nc1ccc(Br)cc1,11
8,COCCCn1c(SCC(=O)NC(C)(C)C)nnc1-c1cccs1,9.91
9,O=C(N/N=C/c1ccc(C(F)(F)F)cc1)c1ccncc1,5.6
10,Fc1ccc(Nc2ncnc3ccccc23)cc1,9.64
11,Cc1ccc(Nc2ncnc3ccccc23)cc1,12.6
12,COc1ccc(-c2nsc(SCC(=O)NCC3CCCO3)n2)cc1 (configuration not stated),5.33
13,O=C1C2C3C=CC(CC3)C2C(=O)N1c1ccc([N+](=O)[O-])cc1 (configuration not stated),12.6
14,COc1ccnc(NCc2cccc(C(F)(F)F)c2)c1C#N,-0.963
15,COc1cccc(Cn2nc(C(=O)O)c3ccccc3c2=O)c1,0.46
16,Cn1ccc(=O)c2cc([N+](=O)[O-])ccc21,9.86
17,CCn1c2ccccc2c2cc(NC(=O)c3ccc([N+](=O)[O-])cc3)ccc21,8.32
18,Cc1csc(SCC(=O)NC2CCC(C)CC2)n1 (configuration not stated),-6.91
19,O=C(c1ccco1)N1CCN=C1SCc1cccnc1,4.28
20,CC(Oc1ccc(Cl)cc1Cl)C(=O)Nc1cccc(O)c1 (configuration not stated),9.91
21,CC(=O)Nc1ccc(NC(=O)C(C)Oc2ccc(Cl)cc2Cl)cc1 (configuration not stated),1.91
22,O=C(O)[C@H]1CCCC[C@H]1C(=O)Nc1ccc(S(=O)(=O)N2CCOCC2)cc1,4.65
23,CCN(CC)c1ccc(NC(=O)c2ccc3c(c2)OCO3)c(C)c1,24.3
24,O=C(COC(=O)c1ccc2c(c1)OCO2)Nc1ccccc1,4.56
25,O=C(O)C1CCCCC1C(=O)Nc1ccc(S(=O)(=O)N2CCCC2)cc1 (configuration not stated),6.7

row,SMILES,inhibition [%]
1,NC(=O)c1ccc(NC(=O)COC(=O)c2ccc3c(c2)OCO3)cc1,2.24
2,O=C(Nc1ccc(S(=O)(=O)N2CCOCC2)cc1)c1ccc(S(=O)(=O)N2CCOCC2)cc1,0.49
3,CCC(=O)Nc1ccc(NC(=O)c2ccc3c(c2)OCO3)cc1,11.5
4,CC(=O)Nc1ccc(C(=O)Nc2ccc(S(=O)(=O)N3CCOCC3)cc2)cc1,-2.26
5,CCC[C@@H](CN1CCC[C@H]1CN1C(N)=NC[C@@H]1Cc1ccccc1)N1C[C@@H]([C@H](C)CC)N(CCCC2CCCC2)C1=N,12.3
6,COc1ccccc1CNC(=O)COC(=O)Cc1c[nH]c2ccccc12,4.99
7,CC1CCCC(C)N1CCCNC(=O)CN1C(=O)c2cccnc2Oc2ccc(Cl)cc21 (configuration not stated),6.32
8,CCC(C)N1CCCCC1C(=O)Nc1c(C)cc(C)cc1C (configuration not stated),2.22
9,CCc1ccc(NC(=O)CCc2nc3ccccc3[nH]2)cc1,10.8
10,COc1ccc(Br)cc1CNc1ccc(S(N)(=O)=O)cc1,0.46
11,COc1ccc(Br)cc1CNc1ccccc1,26
12,CC(C)n1c(SCC(=O)Nc2nncs2)nnc1C1CC1,4.43
13,NC(=O)C[C@H](NC(=O)c1ccc(Cl)cc1)C(=O)OCc1ccccc1,8.75
14,COc1cccc(NC(=O)C(=O)c2cn(CC(=O)N3CCCC3)c3ccccc23)c1,10
15,CCN=c1scc(-c2ccco2)n1/N=C/c1ccc(OC)c(O)c1,28
16,C=CCN=c1scc(-c2ccco2)n1/N=C/c1ccc(O)c(O)c1O,-25.9
17,CN=c1scc(-c2ccccc2F)n1/N=C/c1ccc(O)c(O)c1O,-8.6
18,COc1ccc(O)c(/C=N/n2c(-c3ccco3)csc2=Nc2cccnc2)c1,14.5
19,COCCN=c1scc(-c2ccco2)n1/N=C/c1ccc(O)c(O)c1O,-21.8
20,CCN=c1scc(-c2ccco2)n1/N=C/c1ccc(O)cc1,13.7
21,CC(C)n1c(-c2ccco2)csc1=Nc1cccnc1,11.3
22,CCN=c1scc(-c2ccc(F)cc2)n1/N=C/c1ccccn1,9.08
